Records with an inconclusive call do not appear. The source made the active and inactive calls. Unless noted, the call rests on the fitted dose curve; in most records, active means well fitted curve in the direction sought with a large enough effect; inconclusive means small, poorly fitted or top-dose-only effect, or another doubt; inactive means no such curve, though single readings can be large; an effect the other way counts as inactive or inconclusive.
Key:
[1] = S16 Schwann cell viability assay (CellTiter-Glo assay) (AID 624031);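 further: native untransfected S16 rat Schwann cells; series mostly up to about 58 µM; nearly all actives have a fitted effect of over 70% in size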
Procedure, shortened: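 Counter-screen for cytotoxicity: parental S16 rat Schwann cells lacking the PMP22 reporters, treated 24 h with compound, viability from cellular ATP by CellTiter-Glo luminescence, normalized to DMSO (0%) and no-cell wells.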

[2] = S16 Schwann cell PMP22 intronic element beta-lactamase assay (AID 624044; calls by dose curve; further: nearly all actives have a fitted effect of over 15% in size)
Procedure, shortened: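 Rat S16 Schwann cells with beta-Lac driven by a PMP22 intronic element, compound-treated 24 h at 37 °C. LiveBLAzer FRET B/G read: 460 nm normalized to potassium clavulanate vs DMSO; 535 nm FRET as viability; concentration-effect curves classified.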

[3] = target: Rap guanine nucleotide exchange factor 3 (Homo sapiens) (UniProt O95398); test: Counterscreen qHTS for antagonist of cAMP-regulated guanine nucleotide exchange factor 3 (EPAC1) (AID 1645888);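 further: fluorescence loss as bound BODIPY-GDP is released from Rap1B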
Chain of Rap guanine nucleotide exchange factor 3 (Homo sapiens) (O95398 whole entry, looked up): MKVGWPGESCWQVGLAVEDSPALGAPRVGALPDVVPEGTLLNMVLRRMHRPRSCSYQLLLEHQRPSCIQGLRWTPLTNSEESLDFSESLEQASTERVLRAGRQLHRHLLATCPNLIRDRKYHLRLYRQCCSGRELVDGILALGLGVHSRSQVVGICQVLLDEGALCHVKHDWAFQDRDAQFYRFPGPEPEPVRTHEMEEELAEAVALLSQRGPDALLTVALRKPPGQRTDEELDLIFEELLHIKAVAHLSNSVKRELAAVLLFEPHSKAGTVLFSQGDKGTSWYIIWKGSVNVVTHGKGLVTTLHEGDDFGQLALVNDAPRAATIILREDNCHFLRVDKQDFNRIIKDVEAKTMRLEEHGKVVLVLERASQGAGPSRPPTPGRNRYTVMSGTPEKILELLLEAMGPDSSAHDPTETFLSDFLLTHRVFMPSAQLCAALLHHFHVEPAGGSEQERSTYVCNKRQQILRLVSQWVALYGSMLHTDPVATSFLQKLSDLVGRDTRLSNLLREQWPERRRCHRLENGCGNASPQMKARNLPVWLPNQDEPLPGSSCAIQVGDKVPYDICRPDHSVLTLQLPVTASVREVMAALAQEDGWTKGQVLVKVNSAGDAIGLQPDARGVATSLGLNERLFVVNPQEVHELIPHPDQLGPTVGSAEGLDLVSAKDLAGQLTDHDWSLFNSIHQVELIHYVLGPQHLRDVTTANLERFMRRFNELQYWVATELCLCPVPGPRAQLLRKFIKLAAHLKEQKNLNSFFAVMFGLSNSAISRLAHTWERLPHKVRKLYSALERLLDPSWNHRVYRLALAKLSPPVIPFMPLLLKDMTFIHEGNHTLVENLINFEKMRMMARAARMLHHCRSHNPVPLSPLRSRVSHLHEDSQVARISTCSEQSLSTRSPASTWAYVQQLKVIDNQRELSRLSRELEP
Procedure, shortened: (§1)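 Rap1B-BODIPY-GDP 250 nM + GDP 50 uM; cpds 7-pt, final 9.74 nM–152 uM (activator mode) or from 7.32 nM upwards (inhibitor mode); RT; FI 480/540 nm at 5 and 30 min, then ± cAMP, reread.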

[4] = target: Rap guanine nucleotide exchange factor 3 (Homo sapiens) (UniProt O95398); test: Counterscreen qHTS for agonist of cAMP-regulated guanine nucleotide exchange factor 3 (EPAC1) (AID 1645889); further: nearly all actives have a fitted effect of over 40% in size
Procedure, shortened: as §1

Measured: outcome

CC(/C=C1\SC(=S)N(CC(=O)O)C1=O)=C\c1ccccc1
inactive: all assays above

From PubChem BioAssay (NCATS)
